# Source: ChEMBL document CHEMBL1201862, “PubChem BioAssay data set” (2004)
# The campaign covered roughly 400,000 compounds. About 2,100 (0.53%) were called active. Another 14% or so got no clear call; they are omitted. No rule for the calls is given here. This excerpt belongs to a sample that is enriched for actives.
# Biological target: Ataxin-2 (Homo sapiens) (UniProt Q99700)
# Test: qHTS for Inhibitors of ATXN expression.
# Assay type: functional
# Sequence of Ataxin-2 (Homo sapiens) (Q99700 whole entry): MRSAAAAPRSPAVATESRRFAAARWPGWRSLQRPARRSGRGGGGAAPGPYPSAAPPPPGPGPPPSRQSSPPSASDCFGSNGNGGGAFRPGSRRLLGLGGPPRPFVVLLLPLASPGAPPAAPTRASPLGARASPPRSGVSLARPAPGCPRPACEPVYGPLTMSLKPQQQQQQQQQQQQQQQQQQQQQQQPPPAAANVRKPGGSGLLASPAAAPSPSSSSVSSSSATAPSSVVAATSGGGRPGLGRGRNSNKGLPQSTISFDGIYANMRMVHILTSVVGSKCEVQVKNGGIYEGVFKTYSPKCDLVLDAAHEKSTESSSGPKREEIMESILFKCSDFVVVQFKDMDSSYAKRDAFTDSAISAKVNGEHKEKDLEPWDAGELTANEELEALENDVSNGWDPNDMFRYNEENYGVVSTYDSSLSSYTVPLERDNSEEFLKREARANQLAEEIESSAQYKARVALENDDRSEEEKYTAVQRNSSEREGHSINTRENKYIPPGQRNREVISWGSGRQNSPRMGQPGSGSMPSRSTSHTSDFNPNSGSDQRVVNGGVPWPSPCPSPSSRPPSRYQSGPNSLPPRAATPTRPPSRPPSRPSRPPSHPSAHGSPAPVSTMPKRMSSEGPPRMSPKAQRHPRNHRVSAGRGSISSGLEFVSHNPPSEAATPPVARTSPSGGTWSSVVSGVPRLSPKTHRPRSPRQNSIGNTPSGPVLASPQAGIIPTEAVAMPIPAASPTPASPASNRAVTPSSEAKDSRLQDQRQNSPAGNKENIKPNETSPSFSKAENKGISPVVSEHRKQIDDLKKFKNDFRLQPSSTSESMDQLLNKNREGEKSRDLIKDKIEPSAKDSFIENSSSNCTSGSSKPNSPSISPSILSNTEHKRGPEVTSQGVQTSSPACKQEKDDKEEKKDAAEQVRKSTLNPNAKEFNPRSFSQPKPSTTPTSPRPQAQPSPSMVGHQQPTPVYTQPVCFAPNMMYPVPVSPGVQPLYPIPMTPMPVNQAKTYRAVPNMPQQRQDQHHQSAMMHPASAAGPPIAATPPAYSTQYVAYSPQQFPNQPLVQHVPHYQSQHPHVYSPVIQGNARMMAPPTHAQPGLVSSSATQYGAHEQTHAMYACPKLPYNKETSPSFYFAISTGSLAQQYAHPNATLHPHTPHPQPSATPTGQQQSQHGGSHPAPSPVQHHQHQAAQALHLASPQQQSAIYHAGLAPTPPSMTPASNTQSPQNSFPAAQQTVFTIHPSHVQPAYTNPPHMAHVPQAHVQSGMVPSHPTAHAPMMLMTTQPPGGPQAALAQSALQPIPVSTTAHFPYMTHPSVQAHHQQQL
row,Structure (SMILES),Potency
1,Cc1ccc(C2=CC(c3ccc(N(C)C)cc3)n3nnnc3N2)cc1 (stereo unspecified),inactive
2,CCOC(=O)C1CCN(S(=O)(=O)c2ccc3c4c(cccc24)C(=O)N3CC)CC1,inactive
3,Cn1c(O)nnc1-c1cccc(Br)c1,inactive
4,COC(=O)C1=CN(C(C)C)C=C(C(=O)OC)C1c1cccc(OC)c1,inactive
5,c1ccc(C(c2cccs2)c2c[nH]c3ccccc23)cc1 (stereo unspecified),39.8 µM (active)
6,O=C1c2cccnc2C(=O)N1Cc1ccc(F)cc1S(=O)(=O)NCc1ccco1,inactive
7,CCCc1cc(NCCCN(C)C)n2c(nc3ccccc32)c1C#N,inactive
8,Cc1ccc(NC(=O)/C(C#N)=C/c2cc(C)n(-c3ccc(Br)cc3)c2C)cc1C,35.5 µM (active)
9,O=C(CCSc1ccc(Cl)cc1)Nc1cccnc1,inactive
10,Cc1cccn2c(=O)c3cc(C(=O)NCCCN4CCCC4=O)n(C)c3nc12,inactive
11,COc1cccc2[nH]c3c(O)ncnc3c12,inactive
12,CCn1c(=N)c(C(=O)NC2CCCCC2)cc2c(=O)n3cc(C)ccc3nc21,inactive
13,Cc1ccsc1C(=O)Nc1ccc(O)c(-c2nc3ccccc3s2)c1,inactive
14,O=C(Nc1ccc2c(c1)OCCO2)c1cccnc1Oc1ccc(Cl)cc1,inactive
15,O=C(O)c1ccc(NS(=O)(=O)c2ccc(N3CCCC3)c([N+](=O)[O-])c2)cc1,inactive
16,CCCN(CCC)CCNC(=O)CCC(=O)Nc1ccc2nc(N3CCOCC3)cc(C)c2c1,inactive
17,Cc1ccc(NC(=O)Cc2nc(-c3c[nH]c(C(=O)N4CCCC4)c3)cs2)c(C)c1,inactive
18,Fc1ccc(N2CCN(C(S)=NCc3ccco3)CC2)cc1,inactive
19,COc1cc(CN2CCCC(CO)(Cc3cccc(Cl)c3)C2)cc(OC)c1O (stereo unspecified),inactive
20,O=C1CSc2ccc(S(=O)(=O)NCc3ccc(F)cc3)cc2N1,inactive
21,Clc1ccc(/C=C/c2ncc3ccccn23)cc1,inactive
22,CCCCC(C(=O)NC(C)c1ccccc1)C(=O)NC(C)c1ccccc1 (stereo unspecified),inactive

row,Structure (SMILES),Potency
1,COc1ccc(-c2cc(C(=O)Nc3ccc(C(N)=O)cc3)c3ccccc3n2)cc1OC,inactive
2,O=C1N[C@@H](Cc2c[nH]c3ccccc23)COC(=O)[C@@H](Cc2ccc(F)cc2)C/C=C\C[C@H]1CC(=O)N(CCO)Cc1ccccc1,35.5 µM (active)
3,Nc1ccc(-c2cc3ccccc3oc2=O)cc1,inactive
4,COC(=O)c1c(C(=O)OC)c2c(-c3ccccc3)cc3cccc1n32,inactive
5,Cc1ccc(C(=O)c2coc3c2C(=O)C(=O)c2ccccc2-3)cc1,39.8 µM (active)
6,COc1ccc([C@H]2C[C@H](O)[C@@H](n3cc(COC(=O)c4ccccc4)nn3)CN2CC2CCCCC2)cc1,35.5 µM (active)
7,CCOC(=O)C(C(=O)c1ccccc1)C(c1ccccc1)c1nccc2ccccc12 (stereo unspecified),inactive
8,Cc1nn(Cc2ccccc2)c(C)c1C(=O)N1CCN(S(=O)(=O)/C=C/c2ccccc2)CC1,inactive
9,Cc1ccc2nc(C3CCCCC3)c(Cc3cccc(Cl)c3)n2c1,39.8 µM (active)
10,COc1ccc(OC)c(/C=N\NC(=O)c2cc3c(ccc4ccccc43)o2)c1,inactive
11,Cc1cc(O)c(C(=O)/C=C/c2ccccc2)c(=O)o1,inactive
12,CC(C)=CCC[C@H](C)C[C@@H]1Cc2nc(S)nc(O)c2[C@@H](c2ccc(F)cc2)O1,28.2 µM (active)
13,COc1ccc(OC(C)C(=O)Nc2ccc(F)cc2F)cc1 (stereo unspecified),inactive
14,Cc1cccc(NC(=O)NNC(=O)c2cc3ccccc3cc2O)c1C,inactive
15,Cc1ccc2nc3c(cc2c1)c(NC(=O)c1ccco1)nn3CC(C)C,inactive
16,COc1ccc(-c2[nH]ncc2CNC(C)c2cn(C)nc2C)c(F)c1 (stereo unspecified),inactive
17,COc1cccc(/C=C/c2nc(C#N)c(NCC(C)C)o2)c1,inactive
18,COc1ccc(N2C3=C(C(=O)CC(C)(C)C3)C(c3ccccc3OC)C3=C2CC(C)(C)CC3=O)cc1,inactive
19,CCCC(=O)NC1=C(Cl)C(=O)c2ccccc2C1=O,inactive
20,Cc1nnc(Sc2cc(NCCCO)c([N+](=O)[O-])c3nonc23)s1,21.2 µM (active)
21,N#C/C(=C\c1c(Oc2ccccc2F)nc2ccccn2c1=O)C(=O)NC1CCS(=O)(=O)C1 (stereo unspecified),inactive
22,CC(=O)Oc1cc2oc(=O)cc(C)c2cc1OC(C)=O,inactive

row,Structure (SMILES),Potency
1,CC(NNC(=S)N1CCCCCC1)c1ccc2ccccc2n1 (stereo unspecified),12.6 µM (active)
2,COc1cc2sc3cc(NCCCN4CCOCC4)ccc3c(=O)c2cc1OC,inactive
3,CC(=O)Oc1ccc(-c2cc3c(OC(C)=O)cc(OC(C)=O)cc3oc2=O)cc1,inactive
4,COc1cc2oc(=O)cc(-c3ccc(-c4ccc(N(C)C)cc4)cc3)c2c(OC)c1OC,inactive
5,COC(=O)c1ccc2nc(C3CCCCC3)c(CC(C)(C)C)n2c1,39.8 µM (active)
6,O=C1OC(c2ccc3ccccc3c2O)(c2ccc3ccccc3c2O)c2ccccc21,17.8 µM (active)
7,C[C@@H]1CN([C@@H](C)CO)C(=O)CCCn2nncc2CO[C@H]1CN(C)Cc1ccc(-c2ccccc2)cc1,28.2 µM (active)
8,Clc1ccc(-c2nc(N3CCCCC3)nc3ccccc23)cc1,inactive
9,CC(Sc1ccccc1)C(=O)NN=C1CCCCCCC1 (stereo unspecified),inactive
10,CCN(C(=O)c1cc2c(=O)n3ccccc3nc2n1C)C1CCCCC1,inactive
11,O=C(c1ccccc1)C1Oc2ccccc2C2CC(c3cccs3)=NN12 (stereo unspecified),inactive
12,COc1ccc(C2C3=C(O)CC(C)(C)CC3=Nc3c2c(=O)[nH]c(=O)n3Cc2ccccc2)cc1OC (stereo unspecified),inactive
13,Cc1ccc(OCC(=O)Nc2ccc(Cl)cc2)c(-n2nc3ccccc3n2)c1,39.8 µM (active)
14,CCOC(=O)c1cnc2ccc(C)cc2c1Nc1ccc(N(CC)CC)cc1,28.2 µM (active)
15,CN(/N=C/c1ccc(Br)o1)C1=NS(=O)(=O)c2ccccc21,inactive
16,COc1ccc(S(=O)(=O)NCC2CCCN(C(=O)c3cccnc3)C2)cc1 (stereo unspecified),inactive
17,CCCCN(CC)CCNC(=O)c1cc2c(-c3ccc(Cl)cc3)nn(C)c2s1,39.8 µM (active)
18,Cc1ccccc1OCC(=O)OCC(=O)c1ccc[nH]1,inactive
19,Cc1c(Cl)cccc1NC(=O)C1CCCN(C(=O)c2cnn(-c3ccccc3)c2-n2cccc2)C1 (stereo unspecified),39.8 µM (active)
20,O=C(O)c1cc(-c2c[nH]c3ccccc23)nc2ccc3ccccc3c12,inactive
21,Cn1nc(C(=O)Nc2cccc(S(=O)(=O)N3CCCC3)c2)c2ccccc2c1=O,inactive
22,CN(c1ccccc1)S(=O)(=O)c1cc(C(=O)OCC(N)=O)ccc1Cl,inactive
